# Tests used:
# Assay in all cases: DAPPL (digital affinity profiling via proximity ligation, sequencing); 10 mM Tris-HCl pH 7.5, 50 mM NaCl, 1 mM DTT, 4% glycerol, room temperature, 30 min; GST-TFs on glutathione beads, 16-mer random dsDNA library, 0.1% formaldehyde crosslink after washing; high values mean tight binding
# Details in all cases: protein: recombinant; tags: N-terminal GST; dsDNA, one strand shown
# ERF = biological target: T1, ERF (Homo sapiens, UniProt P50548 1-548)
# T1 sequence: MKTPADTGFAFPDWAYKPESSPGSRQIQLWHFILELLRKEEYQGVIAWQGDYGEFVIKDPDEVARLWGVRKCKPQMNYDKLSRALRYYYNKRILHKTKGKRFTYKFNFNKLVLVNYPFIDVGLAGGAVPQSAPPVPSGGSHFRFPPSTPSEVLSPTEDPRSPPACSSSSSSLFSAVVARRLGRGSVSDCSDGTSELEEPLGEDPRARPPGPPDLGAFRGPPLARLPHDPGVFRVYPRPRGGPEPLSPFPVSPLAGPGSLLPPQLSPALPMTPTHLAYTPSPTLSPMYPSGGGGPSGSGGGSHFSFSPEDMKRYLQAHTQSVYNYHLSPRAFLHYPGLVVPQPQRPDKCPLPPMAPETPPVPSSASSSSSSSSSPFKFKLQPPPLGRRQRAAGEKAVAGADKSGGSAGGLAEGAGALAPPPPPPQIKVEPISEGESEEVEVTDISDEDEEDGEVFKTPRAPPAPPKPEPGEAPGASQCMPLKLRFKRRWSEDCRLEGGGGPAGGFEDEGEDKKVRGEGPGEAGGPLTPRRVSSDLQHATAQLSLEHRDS
# Procedure, shortened: (§1)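 Human transcription factors carrying a GST fusion were produced in yeast, bound to glutathione beads, tagged with DNA barcodes and pooled together with a tag-only sample. Each pool was held with 200 nmole of a random double-stranded 16-mer DNA library in Tris/NaCl/DTT/glycerol buffer for 30 min at room temperature, then washed, crosslinked in 0.1% formaldehyde, proximity-ligated with BsaI/T4 ligase (1 h, 37 °C), PCR-amplified and sequenced on an Illumina NextSeq500. Binding signal is the read frequency of each hexamer for a given factor divided by its frequency in the tag-only sample.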
# ETV3L = biological target: T2, ETV3L (Homo sapiens, UniProt Q6ZN32 1-361)
# T2 sequence: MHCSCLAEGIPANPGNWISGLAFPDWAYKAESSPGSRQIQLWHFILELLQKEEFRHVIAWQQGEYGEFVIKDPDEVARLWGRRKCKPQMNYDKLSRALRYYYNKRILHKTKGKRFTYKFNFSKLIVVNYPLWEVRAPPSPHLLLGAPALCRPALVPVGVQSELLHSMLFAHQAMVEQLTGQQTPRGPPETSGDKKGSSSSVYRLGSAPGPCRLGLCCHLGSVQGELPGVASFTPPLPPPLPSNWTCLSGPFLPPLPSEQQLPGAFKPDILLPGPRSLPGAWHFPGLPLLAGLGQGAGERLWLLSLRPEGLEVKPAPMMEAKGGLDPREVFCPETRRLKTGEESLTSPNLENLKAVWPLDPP
# Procedure, shortened: as §1
# ETS2 = biological target: T3, ETS2 (Homo sapiens, UniProt P15036 1-469)
# T3 sequence: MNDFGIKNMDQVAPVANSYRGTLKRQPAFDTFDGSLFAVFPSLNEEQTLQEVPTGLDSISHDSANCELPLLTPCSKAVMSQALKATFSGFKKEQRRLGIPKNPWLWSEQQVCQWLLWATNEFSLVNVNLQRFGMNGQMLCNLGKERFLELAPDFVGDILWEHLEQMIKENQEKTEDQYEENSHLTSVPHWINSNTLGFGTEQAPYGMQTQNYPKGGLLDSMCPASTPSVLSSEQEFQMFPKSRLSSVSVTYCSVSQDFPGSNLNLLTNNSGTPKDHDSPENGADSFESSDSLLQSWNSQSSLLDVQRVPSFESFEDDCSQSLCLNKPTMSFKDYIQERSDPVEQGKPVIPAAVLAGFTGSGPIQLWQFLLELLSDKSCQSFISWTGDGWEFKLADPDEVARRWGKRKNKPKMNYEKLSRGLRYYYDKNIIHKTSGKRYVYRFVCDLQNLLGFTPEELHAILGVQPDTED
# Procedure, shortened: as §1
# SPDEF = biological target: T4, SPDEF (Homo sapiens, UniProt O95238 1-335)
# T4 sequence: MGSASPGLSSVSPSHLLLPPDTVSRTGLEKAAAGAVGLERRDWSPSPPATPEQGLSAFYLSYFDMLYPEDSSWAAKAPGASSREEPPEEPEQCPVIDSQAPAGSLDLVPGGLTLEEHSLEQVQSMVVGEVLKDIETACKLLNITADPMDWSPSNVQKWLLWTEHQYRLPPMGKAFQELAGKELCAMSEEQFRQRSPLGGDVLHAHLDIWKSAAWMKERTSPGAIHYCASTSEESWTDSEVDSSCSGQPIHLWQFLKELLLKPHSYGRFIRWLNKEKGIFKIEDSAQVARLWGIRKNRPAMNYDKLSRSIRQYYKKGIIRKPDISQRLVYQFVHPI
# Procedure, shortened: as §1
# ETV7 = biological target: T5, ETV7 (Homo sapiens, UniProt Q9Y603 1-341)
# T5 sequence: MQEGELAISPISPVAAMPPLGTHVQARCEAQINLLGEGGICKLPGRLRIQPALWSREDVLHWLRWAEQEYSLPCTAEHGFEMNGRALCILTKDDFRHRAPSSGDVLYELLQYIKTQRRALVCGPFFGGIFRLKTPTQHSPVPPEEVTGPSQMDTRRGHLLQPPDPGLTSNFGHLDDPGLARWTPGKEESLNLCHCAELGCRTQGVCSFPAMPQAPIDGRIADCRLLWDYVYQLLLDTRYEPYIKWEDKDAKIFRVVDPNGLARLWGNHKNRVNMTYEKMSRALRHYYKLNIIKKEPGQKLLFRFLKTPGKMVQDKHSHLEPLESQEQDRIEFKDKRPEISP
# Procedure, shortened: as §1
# ELF5 = biological target: T6, ELF5 (Homo sapiens, UniProt Q9UKW6-2 1-255)
# T6 sequence: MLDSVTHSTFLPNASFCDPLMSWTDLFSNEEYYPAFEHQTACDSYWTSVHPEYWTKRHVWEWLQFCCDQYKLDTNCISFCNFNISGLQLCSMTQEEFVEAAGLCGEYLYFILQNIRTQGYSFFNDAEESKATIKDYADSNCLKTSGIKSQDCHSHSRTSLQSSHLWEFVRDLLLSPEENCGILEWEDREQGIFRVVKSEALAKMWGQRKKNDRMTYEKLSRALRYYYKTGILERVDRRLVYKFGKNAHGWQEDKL
# Procedure, shortened: as §1
# ETV3 = biological target: T7, ETV3 (Homo sapiens, UniProt P41162-2 1-143)
# T7 sequence: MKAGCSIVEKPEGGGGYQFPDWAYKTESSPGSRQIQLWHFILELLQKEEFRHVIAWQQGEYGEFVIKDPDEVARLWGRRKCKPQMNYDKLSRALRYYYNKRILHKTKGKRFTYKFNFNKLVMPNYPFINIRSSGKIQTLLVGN
# Procedure, shortened: as §1
# ETV6 = ETV6 (Homo sapiens, UniProt P41212 1-452)
# Procedure, shortened: as §1
# ETV6, sequence (P41212 whole entry): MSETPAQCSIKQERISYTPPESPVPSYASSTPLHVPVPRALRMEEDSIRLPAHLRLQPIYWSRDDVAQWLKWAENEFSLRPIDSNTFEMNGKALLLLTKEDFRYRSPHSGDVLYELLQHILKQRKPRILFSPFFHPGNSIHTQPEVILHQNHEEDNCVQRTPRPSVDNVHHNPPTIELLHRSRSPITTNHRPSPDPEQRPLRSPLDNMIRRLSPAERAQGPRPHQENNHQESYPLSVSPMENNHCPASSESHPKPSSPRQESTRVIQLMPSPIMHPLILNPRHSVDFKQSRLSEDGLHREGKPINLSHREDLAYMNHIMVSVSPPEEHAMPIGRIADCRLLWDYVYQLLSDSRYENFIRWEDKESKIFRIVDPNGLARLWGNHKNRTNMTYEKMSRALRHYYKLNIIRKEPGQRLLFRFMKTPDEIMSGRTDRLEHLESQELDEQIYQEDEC
Sequence,binding signal (ERF),binding signal (ETV3L),binding signal (ETS2),binding signal (SPDEF),binding signal (ETV7),binding signal (ELF5),binding signal (ETV3),binding signal (ETV6)
ATTAGC,"1.09 fold enrichment (6-mer frequency, TF over GST control)","1.13 fold enrichment (6-mer frequency, TF over GST control)","1.13 fold enrichment (6-mer frequency, TF over GST control)","1.09 fold enrichment (6-mer frequency, TF over GST control)","1.17 fold enrichment (6-mer frequency, TF over GST control)","1.1 fold enrichment (6-mer frequency, TF over GST control)","1.16 fold enrichment (6-mer frequency, TF over GST control)","1.1 fold enrichment (6-mer frequency, TF over GST control)"
GGACAT,"1.12 fold enrichment (6-mer frequency, TF over GST control)","1.13 fold enrichment (6-mer frequency, TF over GST control)","1.18 fold enrichment (6-mer frequency, TF over GST control)","1.43 fold enrichment (6-mer frequency, TF over GST control)","1.23 fold enrichment (6-mer frequency, TF over GST control)","1.24 fold enrichment (6-mer frequency, TF over GST control)","1.23 fold enrichment (6-mer frequency, TF over GST control)","1.18 fold enrichment (6-mer frequency, TF over GST control)"
ACTTAA,"1.26 fold enrichment (6-mer frequency, TF over GST control)","1.16 fold enrichment (6-mer frequency, TF over GST control)","1.19 fold enrichment (6-mer frequency, TF over GST control)","1.17 fold enrichment (6-mer frequency, TF over GST control)","1.27 fold enrichment (6-mer frequency, TF over GST control)","1.16 fold enrichment (6-mer frequency, TF over GST control)","1.17 fold enrichment (6-mer frequency, TF over GST control)","1.21 fold enrichment (6-mer frequency, TF over GST control)"
CGCTCC,"1.31 fold enrichment (6-mer frequency, TF over GST control)","1.4 fold enrichment (6-mer frequency, TF over GST control)","1.39 fold enrichment (6-mer frequency, TF over GST control)","1.22 fold enrichment (6-mer frequency, TF over GST control)","1.18 fold enrichment (6-mer frequency, TF over GST control)","1.23 fold enrichment (6-mer frequency, TF over GST control)","1.19 fold enrichment (6-mer frequency, TF over GST control)","1.11 fold enrichment (6-mer frequency, TF over GST control)"
GCCTAT,"1.23 fold enrichment (6-mer frequency, TF over GST control)","1.28 fold enrichment (6-mer frequency, TF over GST control)","1.09 fold enrichment (6-mer frequency, TF over GST control)","1.27 fold enrichment (6-mer frequency, TF over GST control)","1.24 fold enrichment (6-mer frequency, TF over GST control)","1.15 fold enrichment (6-mer frequency, TF over GST control)","1.21 fold enrichment (6-mer frequency, TF over GST control)","1.19 fold enrichment (6-mer frequency, TF over GST control)"
CCTCTG,"1.65 fold enrichment (6-mer frequency, TF over GST control)","1.36 fold enrichment (6-mer frequency, TF over GST control)","1.42 fold enrichment (6-mer frequency, TF over GST control)","1.54 fold enrichment (6-mer frequency, TF over GST control)","1.79 fold enrichment (6-mer frequency, TF over GST control)","1.5 fold enrichment (6-mer frequency, TF over GST control)","1.64 fold enrichment (6-mer frequency, TF over GST control)","1.39 fold enrichment (6-mer frequency, TF over GST control)"
CCCACT,"1.42 fold enrichment (6-mer frequency, TF over GST control)","1.37 fold enrichment (6-mer frequency, TF over GST control)","1.32 fold enrichment (6-mer frequency, TF over GST control)","1.27 fold enrichment (6-mer frequency, TF over GST control)","1.28 fold enrichment (6-mer frequency, TF over GST control)","1.31 fold enrichment (6-mer frequency, TF over GST control)","1.32 fold enrichment (6-mer frequency, TF over GST control)","1.37 fold enrichment (6-mer frequency, TF over GST control)"
GACTAC,"1.19 fold enrichment (6-mer frequency, TF over GST control)","1.17 fold enrichment (6-mer frequency, TF over GST control)","1.08 fold enrichment (6-mer frequency, TF over GST control)","1.1 fold enrichment (6-mer frequency, TF over GST control)","1.17 fold enrichment (6-mer frequency, TF over GST control)","1.24 fold enrichment (6-mer frequency, TF over GST control)","1.11 fold enrichment (6-mer frequency, TF over GST control)","1.11 fold enrichment (6-mer frequency, TF over GST control)"

# — article PMC7862700, “An all-to-all approach to the identification of sequence-specific readers for epigenetic DNA modifications on cytosine”
